Laboratory results from PubChem BioAssay (Tox21).
Several values for one entry are separate records, joined by “and”; a condition that tells them apart may be missing. Equal values may be shown once. Inconclusive results are not listed. Where a call stands in place of a potency, no number is given. More than one record can exist for a structure, and the calls need not agree. Activity calls are given as the source filed them. Unless noted, calls come from the whole dose curve.

Experiments:
[1] = Nuclear factor erythroid 2-related factor 2/antioxidant responsive element (Nrf2/ARE) small molecule agonists: qHTS cell viability counter screen in human keratinocytes (AID 1919968; active = well fitted curve in the direction sought with a large enough effect in the repeat runs; an effect the other way counts as inactive or inconclusive; note: nearly all actives have a fitted effect of over 55% in size; note: potency is the fitted concentration of half-maximal effect)
Method in brief: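 HaCaT ARE reporter line, 1,500 cells/well; 5 h settle, 37 C/5% CO2; cpd in DMSO pinned; 23 h exposure; CellTiter-Fluor, 1 h; fluorescence.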

[2] = Nuclear factor erythroid 2-related factor 2/antioxidant responsive element (Nrf2/ARE) small molecule agonists: luciferase reporter gene qHTS assay in human keratinocytes (AID 1919969); note: nearly all actives have a fitted effect of over 35% in size; note: potency is the fitted concentration of half-maximal effect
[3] = biological target: Gonadotropin-releasing hormone receptor (Homo sapiens) (UniProt P30968); experiment: Human gonadotropin-releasing hormone receptor (GnRHR) small molecule agonists, calcium flux assay in GnRHR-HEK293 cells (AID 1920063); note: nearly all actives have a fitted effect of over 35% in size; note: potency is the fitted concentration of half-maximal effect
Gonadotropin-releasing hormone receptor (Homo sapiens), sequence (P30968 whole entry, looked up): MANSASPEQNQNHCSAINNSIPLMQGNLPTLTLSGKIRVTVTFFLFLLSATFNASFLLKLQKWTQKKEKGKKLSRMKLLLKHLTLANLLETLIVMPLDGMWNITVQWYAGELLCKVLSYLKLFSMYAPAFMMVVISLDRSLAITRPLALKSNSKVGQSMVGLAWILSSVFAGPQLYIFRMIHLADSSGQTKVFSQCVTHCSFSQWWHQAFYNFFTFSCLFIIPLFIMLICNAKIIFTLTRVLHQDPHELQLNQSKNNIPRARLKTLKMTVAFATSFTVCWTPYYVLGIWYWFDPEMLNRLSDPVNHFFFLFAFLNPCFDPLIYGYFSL
Method in brief: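 GnRHR-HEK293, 1500 cells/well, 18 h 37 C/5% CO2; Ca dye 1 h 37 C; cpd pinned (DMSO), agonist mode; kinetic FL 480/540, 3 min, 1 s reads; 15 conc, n=3.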

[4] = biological target: KiSS-1 receptor (Homo sapiens) (UniProt Q969F8); experiment: Human kisspeptin (KISS1R) small molecule agonists, calcium flux assay in KISS1R-HEK293 cells (AID 1920064; active = well fitted curve in the direction sought with a large enough effect in the repeat runs; an effect the other way counts as inactive or inconclusive)
KiSS-1 receptor (Homo sapiens), sequence (Q969F8 whole entry, looked up): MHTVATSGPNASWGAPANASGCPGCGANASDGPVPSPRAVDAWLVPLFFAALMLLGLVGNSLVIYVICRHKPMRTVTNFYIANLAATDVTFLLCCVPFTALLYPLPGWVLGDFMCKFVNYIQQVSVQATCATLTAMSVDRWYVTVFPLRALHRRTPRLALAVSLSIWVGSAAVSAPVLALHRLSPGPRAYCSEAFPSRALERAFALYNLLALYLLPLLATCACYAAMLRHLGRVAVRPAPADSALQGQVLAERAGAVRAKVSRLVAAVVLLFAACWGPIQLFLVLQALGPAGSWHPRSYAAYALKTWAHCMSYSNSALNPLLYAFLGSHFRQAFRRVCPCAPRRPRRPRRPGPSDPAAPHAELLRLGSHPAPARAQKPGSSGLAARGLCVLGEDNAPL
Method in brief: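 Stable human KISS1R HEK293 line; 18 h plating, 37 C/5% CO2; calcium dye 1 h 37 C; compound pin transfer; kinetic fluorescence Ex/Em 480/540, 3 min.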

[5] = G protein-coupled receptor (GPCR) small molecule agonists, calcium flux assay: HEK293 wild type cell line counter screen (AID 1920065)
Method in brief: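 Kinetic fluorescence at Ex/Em 480/540, recorded every second over 3 min, served as the read-out after compound addition. Each compound was tested at 15 concentrations in triplicate on cells pre-loaded with calcium dye for 1 h.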

[6] = p53 small molecule agonists, cell-based qHTS assay with human liver microsomes (AID 1963577);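 note: p53 response element beta-lactamase reporter cells with liver microsomes plus NADPH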
Method in brief: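 HLM-supplemented p53RE-bla reporter assay: 16 h compound exposure at 37 C, microsomes and NADPH each 0.5 mg/mL final, read by fluorescence intensity.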

[7] = p53 small molecule agonists, cell-based qHTS assay with rat liver microsomes (AID 1963578)
Method in brief: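 Quantitative HTS of the Tox21 10K library: p53RE-bla cells, rat liver microsomes plus NADPH at 0.5 mg/mL final each, 16 h at 37 C, beta-lactamase fluorescence detection.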

[8] = p53 small molecule agonists, cell-based qHTS assay with human liver microsomes: qHTS cell viability counter screen (AID 1963579); note: nearly all actives have a fitted effect of over 45% in size; note: potency is the fitted concentration of half-maximal effect
Method in brief: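 Viability of p53RE-bla cells is measured as CellTiter-Glo luminescence following a 16 h, 37 C incubation with compound, liver microsomes from human donors and NADPH.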

[9] = p53 small molecule agonists, cell-based qHTS assay with rat liver microsomes: qHTS cell viability counter screen (AID 1963580); note: nearly all actives have a fitted effect of over 45% in size; note: potency is the fitted concentration of half-maximal effect
Method in brief: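 p53RE-bla HCT-116 cells (4,000/well) rested 5 h at 37 C, then given Tox21 compounds in DMSO with rat liver microsomes (0.5 mg/mL final) plus NADPH (0.5 mg/mL final) for 16 h at 37 C. Viability read by CellTiter-Glo luminescence after 30 min at room temperature.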

[10] = p53 small molecule agonists, cell-based qHTS assay (AID 1963582; active = well fitted activation curve with a large enough effect in the signal ratio in the repeat runs, not every such curve was filed as active; the % refers to the signal ratio)
Method in brief: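 Reporter line: p53RE-bla. Pre-incubation 5 h, 37 C, 5% CO2; compound (DMSO, pin tool) 16 h, 37 C; B/G FRET substrate 2 h RT; fluorescence intensity read.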

[11] = biological target: 5-hydroxytryptamine receptor 2A (Homo sapiens) (UniProt P28223); experiment: 5-hydroxytryptamine receptor 2A (HTR2A) small molecule antagonists, cell-based qHTS assay (AID 1963586); note: nearly all actives have a fitted effect of over 45% in size
5-hydroxytryptamine receptor 2A (Homo sapiens), sequence (P28223 whole entry, looked up): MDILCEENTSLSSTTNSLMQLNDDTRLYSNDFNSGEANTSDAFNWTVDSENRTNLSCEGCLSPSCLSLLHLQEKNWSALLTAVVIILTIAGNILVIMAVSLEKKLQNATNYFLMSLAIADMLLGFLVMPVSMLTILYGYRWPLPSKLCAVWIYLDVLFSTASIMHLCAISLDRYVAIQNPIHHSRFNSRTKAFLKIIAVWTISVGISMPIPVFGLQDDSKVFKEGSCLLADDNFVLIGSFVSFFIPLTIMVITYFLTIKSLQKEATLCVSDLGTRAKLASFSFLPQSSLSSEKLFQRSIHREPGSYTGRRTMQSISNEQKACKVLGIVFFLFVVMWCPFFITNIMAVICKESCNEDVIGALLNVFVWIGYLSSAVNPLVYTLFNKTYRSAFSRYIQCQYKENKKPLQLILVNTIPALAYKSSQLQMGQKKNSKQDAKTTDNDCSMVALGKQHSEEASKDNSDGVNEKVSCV
Method in brief: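 Antagonist-mode intracellular calcium assay: DOI (4 nM) added after 5 min compound pre-incubation at room temperature to dye-loaded HTR2A-CHO cells. Fluorescence followed for 3 min, sampled every second.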

[12] = biological target: 5-hydroxytryptamine receptor 2A (Homo sapiens) (UniProt P28223); experiment: 5-hydroxytryptamine receptor 2A (HTR2A) small molecule agonists, cell-based qHTS assay (AID 1963587); note: nearly all actives have a fitted effect of over 30% in size
Method in brief: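 HTR2A-CHO cells, plated 18 h at 37 C/5% CO2, dye-loaded 1 h at 37 C; compounds in DMSO added by pin tool (agonist mode). Intracellular calcium flux read as kinetic fluorescence on FDSS over 2 min at 1 s intervals.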

[13] = biological target: Muscarinic acetylcholine receptor M1 (Homo sapiens) (UniProt P11229); experiment: Cholinergic receptor muscarinic 1 (CHRM1) small molecule antagonists, cell-based qHTS assay (AID 1963588); note: nearly all actives have a fitted effect of over 40% in size
Muscarinic acetylcholine receptor M1 (Homo sapiens), sequence (P11229 whole entry, looked up): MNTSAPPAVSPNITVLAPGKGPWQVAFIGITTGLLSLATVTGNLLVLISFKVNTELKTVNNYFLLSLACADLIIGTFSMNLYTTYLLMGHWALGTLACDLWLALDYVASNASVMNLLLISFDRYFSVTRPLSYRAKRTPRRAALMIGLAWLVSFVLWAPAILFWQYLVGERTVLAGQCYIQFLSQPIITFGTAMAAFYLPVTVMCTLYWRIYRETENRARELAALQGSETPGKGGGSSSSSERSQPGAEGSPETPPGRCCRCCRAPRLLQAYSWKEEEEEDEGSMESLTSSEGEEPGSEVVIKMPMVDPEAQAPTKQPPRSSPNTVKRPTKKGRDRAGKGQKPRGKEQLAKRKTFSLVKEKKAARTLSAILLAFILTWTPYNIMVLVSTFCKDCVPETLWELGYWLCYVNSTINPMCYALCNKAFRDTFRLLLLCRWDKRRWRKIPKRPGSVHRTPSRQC
Method in brief: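 CHRM1-CHO calcium-flux assay, antagonist mode. Cells were seeded 18 h, dye-loaded 1 h at 37 C and given compound for 5 min at RT, then acetylcholine was added at 50nM. FDSS fluorescence was read 3 min; 15 concentrations, three runs.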

[14] = biological target: Muscarinic acetylcholine receptor M1 (Homo sapiens) (UniProt P11229); experiment: Cholinergic receptor muscarinic 1 (CHRM1) small molecule agonists, cell-based qHTS assay (AID 1963589); note: nearly all actives have a fitted effect of over 35% in size
Method in brief: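 Human M1 in stable CHO line; 18 h plating, 1 h dye load 37 C; cpd added (agonist mode); Ca2+ fluorescence kinetic read, 1 s intervals; 15 conc, 3 runs.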

[15] = cAMP Responsive Elements (CRE) small molecule agonists, cell-based qHTS assay (AID 1963590)
Method in brief: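 HEK 293T CRE-bla, 2,000 cells/well, 18 h preincubation 37 C/5% CO2; cpds (DMSO) pinned, 3 h; LiveBLAzer B/G FRET substrate, 2 h RT.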

[16] = cAMP Responsive Elements (CRE) small molecule antagonists, cell-based qHTS assay (AID 1963591; active = well fitted inhibition curve with a large enough effect in the signal ratio in the repeat runs, not every such curve was filed as active; the % refers to the signal ratio)
Method in brief: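 Beta-lactamase reporter read by FRET substrate (LiveBLAzer B/G) after 2 h at room temperature. CRE-bla HEK293T cells had received compound plus 0.25 uM (final) NKH477 for 3 h at 37 °C.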

[17] = biological target: D(2) dopamine receptor (Homo sapiens) (UniProt P14416); experiment: Dopamine D2 receptor (DRD2) small molecule agonists, cell-based qHTS assay (AID 1963594); note: nearly all actives have a fitted effect of over 35% in size
D(2) dopamine receptor (Homo sapiens), sequence (P14416 whole entry, looked up): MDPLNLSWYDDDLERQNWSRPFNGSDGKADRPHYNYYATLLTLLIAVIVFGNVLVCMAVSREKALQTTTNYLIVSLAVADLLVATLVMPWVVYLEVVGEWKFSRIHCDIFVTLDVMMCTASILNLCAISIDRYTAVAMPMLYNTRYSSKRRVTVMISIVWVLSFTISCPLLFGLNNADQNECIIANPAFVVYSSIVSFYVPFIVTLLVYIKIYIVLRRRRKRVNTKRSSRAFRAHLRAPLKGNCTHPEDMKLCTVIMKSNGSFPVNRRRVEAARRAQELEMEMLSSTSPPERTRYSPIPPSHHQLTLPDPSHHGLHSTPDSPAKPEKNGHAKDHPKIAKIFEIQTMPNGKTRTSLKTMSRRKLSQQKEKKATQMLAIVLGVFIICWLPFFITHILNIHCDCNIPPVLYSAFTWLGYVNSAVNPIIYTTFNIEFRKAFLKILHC
Method in brief: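 HEK293 cells stably expressing DRD2 were cultured 24 h at 37 C, then given Ro20-1724 (0.1 mM final) and compounds for 10 min at room temperature. NKH477 (200nM) was then added for 30 min. cAMP was read by HTRF.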

[18] = biological target: D(2) dopamine receptor (Homo sapiens) (UniProt P14416); experiment: Dopamine D2 receptor (DRD2) small molecule antagonists, cell-based qHTS assay (AID 1963595; active = well fitted inhibition curve with a large enough effect in the signal ratio in the repeat runs, with a control signal flat; the % refers to the signal ratio; note: potency is the fitted concentration of half-maximal effect)
Method in brief: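 HEK293 cells stably expressing DRD2 were preincubated with 0.1 mM Ro20-1724, then with compound for 10 min at room temperature. Cells were stimulated with 200 nM NKH477 plus 12 nM quinpirole for 30 min, and cAMP was read by HTRF.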

[19] = p53 small molecule agonists, cell-based qHTS assay: qHTS cell viability counter screen (AID 1963581); note: nearly all actives have a fitted effect of over 45% in size; note: potency is the fitted concentration of half-maximal effect
Method in brief: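 HCT-116 p53RE-bla cells, 4,000/well, plated 5 h before compound pin transfer; 16 h at 37 C; bla substrate 2 h RT; then CellTiter-Glo, 30 min RT, luminescence.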

[20] = biological target: Beta-2 adrenergic receptor (Homo sapiens) (UniProt P07550); experiment: Adrenergic beta2 receptor (ADRB2) small molecule antagonists, cell-based qHTS assay (AID 1963592); note: series mostly up to about 92 µM; nearly all actives have a fitted effect of over 50% in size
Beta-2 adrenergic receptor (Homo sapiens), sequence (P07550 whole entry, looked up): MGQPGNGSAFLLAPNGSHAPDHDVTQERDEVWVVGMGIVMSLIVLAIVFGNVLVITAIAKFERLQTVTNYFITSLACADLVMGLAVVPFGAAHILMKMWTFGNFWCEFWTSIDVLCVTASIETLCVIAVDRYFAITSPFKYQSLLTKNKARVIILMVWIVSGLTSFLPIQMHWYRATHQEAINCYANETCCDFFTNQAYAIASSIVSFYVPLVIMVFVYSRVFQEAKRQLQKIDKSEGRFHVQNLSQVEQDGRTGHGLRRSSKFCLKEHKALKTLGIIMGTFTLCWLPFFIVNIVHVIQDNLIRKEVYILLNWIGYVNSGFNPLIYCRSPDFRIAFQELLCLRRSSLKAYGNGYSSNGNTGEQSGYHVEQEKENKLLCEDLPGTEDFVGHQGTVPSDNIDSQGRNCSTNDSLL
Method in brief: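 Cells (CHO, stable ADRB2 overexpression) incubated 18-20hr at 37C; compounds added from DMSO; agonist mix (1nM isoproterenol, 100uM IBMX, 25uM Ro-20-1724) added; 0.5hr RT; d2-cAMP and anti-cAMP-cryptate added; 1hr RT; 665/615 nm read.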

SMILES | Potency [1] | Potency [2] | Potency [3] | Potency [4] | Potency [5] | Potency [6] | Potency [7] | Potency [8] | Potency [9] | Potency [10] | Potency [11] | Potency [12] | Potency [13] | Potency [14] | Potency [15] | Potency [16] | Potency [17] | Potency [18] | Potency [19] | Potency [20]
Cc1ccc(N)cc1 | inactive | inactive and 48.6 µM (active) | inactive | inactive | inactive | inactive | inactive | inactive | inactive | inactive | inactive | inactive | inactive | inactive | inactive | inactive | inactive | inactive | – | –
N#Cc1c(Cl)c(Cl)c(Cl)c(C#N)c1Cl | 2.68 µM (active) and 2.73 µM (active) | 950 nM (active) and 969 nM (active) | inactive | inactive | inactive | inactive | inactive | 25.2 µM (active) and 18.2 µM (active) | inactive | – | inactive | inactive | inactive | inactive | – | – | inactive | 15.1 µM (active) and 4.86 µM (active) | 18.2 µM (active) | inactive
C1CN2CCC1CC2 | inactive | inactive | inactive | inactive | inactive | inactive | inactive | inactive | inactive | inactive | inactive | inactive | inactive | – | inactive | inactive | inactive | – | – | inactive
c1ccc(OP(Oc2ccccc2)Oc2ccccc2)cc1 | inactive | inactive | inactive | inactive | inactive | inactive | inactive | inactive | inactive | inactive | inactive | inactive | inactive | inactive | inactive | inactive | inactive | – | – | inactive
CCCCCCCCCCn1cc[n+](C)c1 | inactive and 61.4 µM (active) and 30.6 µM (active) | inactive | inactive | inactive | inactive | inactive | inactive | 46.2 µM (active) and inactive | 36.7 µM (active) and inactive | – | inactive | inactive | – | inactive | – | – | inactive | inactive | inactive | –
CCN(CC)C(=O)C(C)Oc1cccc2ccccc12 (stereo not drawn) | inactive | inactive | inactive | inactive | inactive | inactive | inactive | inactive | inactive | – | inactive | inactive | inactive | inactive | inactive | inactive | – | inactive | – | inactive
CC1=C(C(=O)Nc2ccccc2)SCCO1 | inactive | inactive and 61.1 µM (active) | inactive | inactive | inactive | inactive | inactive | inactive | inactive | – | inactive | – | inactive | inactive | inactive | inactive | inactive | inactive | inactive | inactive
CCCCCCCCCCCCCCCC[n+]1ccccc1 | 29.8 µM (active) [middle of 4 runs] | inactive | 25.7 µM (active) and 38.9 µM (active) and 17.1 µM (active) | inactive | inactive | inactive | inactive | 36.3 µM (active) and 40.2 µM (active) and inactive | 42.7 µM (active) and inactive | inactive | – | – | – | – | – | – | inactive | inactive and 60.3 µM (active) | – | inactive
